{"source": "PubChem BioAssay AID1053205", "about": "(Broad Institute, 2014)", "note": "Entries with a potency or affinity are not part of this list. Results filed as inconclusive are left out. A number with no mark means an inactive call. Active and inactive are the calls of the source.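 Rule for the calls: active = compounds lowering the FRET ratio whose fitted half-maximal concentration is at most twice their top tested dose; inconclusive = flat partial drop between 30 and 70 percent, or bad fit; inactive = the rest.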"}
{"target": "Voltage-dependent L-type calcium channel subunit alpha-1D (Homo sapiens) (UniProt Q01668)", "sequence (Q01668 whole entry, looked up, the tested form may be a part)": "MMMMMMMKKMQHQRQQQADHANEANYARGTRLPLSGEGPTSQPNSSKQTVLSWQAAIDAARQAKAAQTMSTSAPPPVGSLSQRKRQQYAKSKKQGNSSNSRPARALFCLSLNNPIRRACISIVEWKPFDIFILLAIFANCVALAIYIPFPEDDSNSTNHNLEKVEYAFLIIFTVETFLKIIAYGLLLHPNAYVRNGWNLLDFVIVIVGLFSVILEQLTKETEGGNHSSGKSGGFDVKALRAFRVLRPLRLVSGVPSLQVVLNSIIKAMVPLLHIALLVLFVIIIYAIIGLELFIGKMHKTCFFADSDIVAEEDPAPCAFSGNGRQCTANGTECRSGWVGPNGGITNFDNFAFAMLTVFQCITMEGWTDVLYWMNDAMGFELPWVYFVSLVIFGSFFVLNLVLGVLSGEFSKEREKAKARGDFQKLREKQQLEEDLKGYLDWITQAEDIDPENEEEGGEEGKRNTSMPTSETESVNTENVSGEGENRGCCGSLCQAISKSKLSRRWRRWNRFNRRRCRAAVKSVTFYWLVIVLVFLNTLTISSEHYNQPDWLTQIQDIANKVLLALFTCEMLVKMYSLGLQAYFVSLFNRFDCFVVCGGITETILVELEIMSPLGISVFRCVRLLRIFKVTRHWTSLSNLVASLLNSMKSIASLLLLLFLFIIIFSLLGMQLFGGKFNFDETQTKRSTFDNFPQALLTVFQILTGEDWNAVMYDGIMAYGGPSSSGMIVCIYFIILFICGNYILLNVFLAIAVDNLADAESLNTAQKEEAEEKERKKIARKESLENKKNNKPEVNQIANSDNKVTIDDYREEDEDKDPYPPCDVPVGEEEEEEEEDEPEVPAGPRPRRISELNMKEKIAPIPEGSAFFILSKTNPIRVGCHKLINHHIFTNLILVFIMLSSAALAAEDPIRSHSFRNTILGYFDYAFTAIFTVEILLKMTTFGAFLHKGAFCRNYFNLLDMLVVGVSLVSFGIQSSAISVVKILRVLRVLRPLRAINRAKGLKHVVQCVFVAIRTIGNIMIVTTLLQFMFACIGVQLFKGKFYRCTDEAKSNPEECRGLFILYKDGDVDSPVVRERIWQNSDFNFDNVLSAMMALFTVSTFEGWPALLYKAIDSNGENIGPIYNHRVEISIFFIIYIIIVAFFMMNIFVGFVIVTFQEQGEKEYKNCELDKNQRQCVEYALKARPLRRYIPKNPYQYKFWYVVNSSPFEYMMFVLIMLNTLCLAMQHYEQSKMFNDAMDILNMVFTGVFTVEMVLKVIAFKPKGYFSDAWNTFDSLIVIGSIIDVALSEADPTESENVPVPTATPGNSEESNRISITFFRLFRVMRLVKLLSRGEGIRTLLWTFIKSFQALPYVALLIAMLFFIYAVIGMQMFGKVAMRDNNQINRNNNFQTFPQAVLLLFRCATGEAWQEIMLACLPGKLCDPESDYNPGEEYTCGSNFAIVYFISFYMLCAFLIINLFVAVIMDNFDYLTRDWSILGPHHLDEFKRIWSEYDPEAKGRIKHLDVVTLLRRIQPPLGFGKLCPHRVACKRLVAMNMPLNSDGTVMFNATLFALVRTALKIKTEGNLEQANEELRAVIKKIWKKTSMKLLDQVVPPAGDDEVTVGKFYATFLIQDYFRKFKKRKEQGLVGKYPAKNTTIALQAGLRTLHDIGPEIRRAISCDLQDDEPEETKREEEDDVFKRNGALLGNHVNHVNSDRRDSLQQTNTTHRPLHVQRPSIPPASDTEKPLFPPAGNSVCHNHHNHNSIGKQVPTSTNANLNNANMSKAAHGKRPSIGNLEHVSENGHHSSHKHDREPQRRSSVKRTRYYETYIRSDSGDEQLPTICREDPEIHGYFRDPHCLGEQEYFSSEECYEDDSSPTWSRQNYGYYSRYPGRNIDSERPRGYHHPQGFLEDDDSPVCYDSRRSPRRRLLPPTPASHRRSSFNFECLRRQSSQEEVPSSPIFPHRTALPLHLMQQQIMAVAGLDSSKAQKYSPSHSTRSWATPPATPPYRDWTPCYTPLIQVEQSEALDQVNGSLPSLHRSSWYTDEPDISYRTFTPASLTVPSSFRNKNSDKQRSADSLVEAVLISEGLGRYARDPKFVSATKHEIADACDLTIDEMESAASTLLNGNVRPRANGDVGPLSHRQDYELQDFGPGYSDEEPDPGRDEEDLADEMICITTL", "test": "disruptors of CaV1.3 IQ/ICDI domain association – cell-based, HEK293, YFP-IQ/CFP-ICDI FRET, cherry-picks, dose response (AID 1053205);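 note: 0% = median of neutral control wells and -100% = median of positive control wells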", "details": "HEK293 YFP-IQ/CFP-ICDI FRET ratio, 10 min; series mostly up to 35 µM"}
{"smiles": "COc1ccccc1C1C2=C(CC(C)(C)CC2=O)N(CC(=O)O)C2=C1C(=O)CC(C)(C)C2", "outcome": "inactive"}
{"smiles": "Cc1ccc(S(=O)(=O)Nc2ccc(Nc3ccccc3)cc2)cc1", "outcome": "inactive"}
{"smiles": "CSc1ccc(Cn2c(C)c(C(=O)NCc3cccc(Cl)c3)sc2=O)cc1", "outcome": "inactive"}
{"smiles": "CCCOc1ccc(NC(=O)c2c(-c3ccccc3)noc2C)cc1", "outcome": "inactive"}
{"smiles": "CCOC(=O)c1cc(-c2ccccc2)sc1NC(=O)CSc1nnc(N)s1", "outcome": "inactive"}
{"smiles": "CCC(=O)N1C(C(=O)NCc2ccc(OC)cc2)CSC1c1ccc(OC)cc1", "note": "(configuration not stated)", "outcome": "inactive"}
{"smiles": "CCOC(=O)c1cc2c(=O)n3ccccc3nc2n(C(C)C)c1=NC(=O)c1ccco1", "FRET change, negative = inhibition": "208% [at 8 µM]"}
{"smiles": "N#CC1=C(N)OC2=C(C(=O)CCC2)C1c1cc2c(cc1Br)OCO2", "note": "(configuration not stated)", "outcome": "inactive"}
{"smiles": "O=C(NNc1cc(N2CCCC2)nc(N2CCCC2)n1)c1ccc([N+](=O)[O-])cc1", "outcome": "inactive"}
{"smiles": "Cn1nc(-c2ccc(Cl)cc2)c2cc(C(=O)N3CCN(c4ccccc4)CC3)sc21", "outcome": "inactive"}
{"smiles": "COc1c(Cl)cc(-c2noc(C)c2C(=O)NCc2ccc3c(c2)OCO3)cc1Cl", "outcome": "inactive"}
{"smiles": "Cc1ccc(NC(=O)Nc2ccnc(-c3cccnc3)n2)cc1", "outcome": "inactive"}
{"smiles": "O=C(Nc1ccc2c(c1)OCCO2)c1ccc(NC(=O)C2CCCO2)cc1", "note": "(configuration not stated)", "outcome": "inactive"}
{"smiles": "O=C(NCc1ccc(F)cc1)C1CCCN1C(=O)Nc1cccc(F)c1", "note": "(configuration not stated)", "outcome": "inactive"}
{"smiles": "Cc1cccn2c(=O)c3cc(C(=O)NCc4ccco4)c(=N)n(CCc4ccccc4)c3nc12", "outcome": "inactive"}
{"smiles": "COC(=O)C1=CN(C)C=C(C(=O)OC)C1c1ccccc1Cl", "outcome": "inactive"}
{"smiles": "Cc1c(C(=O)NCc2ccc(Cl)c(Cl)c2)sc(=O)n1Cc1cccc(F)c1", "outcome": "inactive"}
{"smiles": "CCOc1ccc2nc(NCCCNS(=O)(=O)c3ccc(C)cc3)c(C#N)cc2c1", "outcome": "inactive"}
{"smiles": "CC(=O)c1cccc(-c2ccnc3c2CC(C(=O)NCc2ccc(F)c(F)c2)O3)c1", "note": "(configuration not stated)", "outcome": "inactive"}
{"smiles": "CC1CCN(C(=O)COc2cccc3c2CCN(Cc2ccccc2)C3=O)CC1", "outcome": "inactive"}
{"smiles": "CN1c2ccc(Cl)cc2C(=O)NC1C1CC=CCC1", "note": "(configuration not stated)", "outcome": "inactive"}
{"smiles": "Cn1cnc(S(=O)(=O)Nc2ccc(OC(F)(F)F)cc2)c1", "outcome": "inactive"}
{"smiles": "CCC(C)n1c(=N)c(C#N)cc2c(=O)n3cc(C)ccc3nc21", "note": "(configuration not stated)", "outcome": "inactive"}
{"smiles": "Cc1nc2ccc(S(=O)(=O)Nc3ccc(-c4nc5cccnc5s4)cc3)cc2s1", "outcome": "inactive"}
{"smiles": "CSc1ccc(Cn2c(C)c(C(=O)NCCC#N)sc2=O)cc1", "outcome": "inactive"}
{"smiles": "Cc1ccc(C(=O)OCC(=O)Nc2c(C)nn(-c3ccccc3)c2C)c(O)c1", "outcome": "inactive"}
{"smiles": "CNC(=O)c1ccc(NC(=O)c2cccc(C(F)(F)F)c2)cc1", "outcome": "inactive"}
{"smiles": "CCOC(=O)C1=CN(CC2CCCO2)C=C(C(=O)OCC)C1c1ccccc1C(F)(F)F", "note": "(configuration not stated)", "outcome": "inactive"}
{"smiles": "CN(C)CCOCCOc1ccc(Cl)c2ccccc12", "outcome": "inactive"}
{"smiles": "CCN(CC)CCCNc1nc(C)cc(COC)c1C#N", "outcome": "inactive"}
{"smiles": "CC(=O)Nc1cccc(-c2ccnc3c2CC(C(=O)NCc2cccc(Cl)c2)O3)c1", "note": "(configuration not stated)", "outcome": "inactive"}
{"smiles": "O=C(NNc1c2ccccc2nc2ccccc12)c1ccc(O)cc1", "outcome": "inactive"}
{"smiles": "CCn1c(=NC(=O)CSC(C)=O)sc2cc(OC)ccc21", "outcome": "inactive"}
{"smiles": "CCOc1ccc2nc(NCCNC(=O)CC)c(C#N)cc2c1", "outcome": "inactive"}
{"smiles": "CC/C(C)=N\\Nc1nc(-c2cc3cc(OC)ccc3oc2=O)cs1", "outcome": "inactive"}
{"smiles": "C=CCn1c(=N)c(C#N)cc2c(=O)n3ccccc3nc21", "outcome": "inactive"}
{"smiles": "C[C@H](NC(=O)c1nc[nH]c1C(=O)N[C@@H](Cc1ccccc1)C(=O)OC(C)(C)C)C(=O)OCc1ccccc1", "outcome": "inactive"}
